Assay outcomes: PubChem, National Center for Advancing Translational Sciences (NCATS)
HT1080NT lethal – kills 2HG-producing HT-1080-NT fibrosarcoma cells | HT-1080-NT fibrosarcoma viability, CellTiter-Glo ATP luminescence, 48 h | Potency, µM (highest dose often 46.1 µM), inactives show at the highest dose activity, negative = less viability, usual class: cytotoxic | 360,000 compounds, 1.6% hits;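 also: NT is the 2HG producing partner of a matched IDH1 knockdown line; 0% = DMSO-treated cells and -100% = media-only wells without cells; nearly all actives have a fitted effect of over 55% in size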
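HT-1080-NT fibrosarcoma cells (2HG-overproducing), 750 cells/well in RPMI with 5% FBS, dosed after 2 h and incubated 48 h at 37C. CellTiter-Glo luminescence normalized to DMSO and no-cell wells; concentration-response curves fitted and classed.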
KB-V1 MDR tox – KB-V1 MDR subline cytotoxicity; KB-V1 MDR cells viability, CellTiter-Glo, 72 h; Potency, µM (doses to about 46.1 µM), actives largely listed as cytotoxic; 400,000 compounds, 3.4% hits; also: % is scaled to controls: 0 for no effect and ±100 for the full control effect; nearly all actives have a fitted effect of over 60% in size
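Compound-treated KB-V1 multidrug-resistant cells, 72 h, 37 degrees C; viability by CellTiter-Glo. Fitted qHTS curves give the values.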
KB-3-1 cytotox – kills parental KB-3-1 adenocarcinoma cells; Potency, µM (titrated, usually from 46.1 µM), actives largely listed as cytotoxic; 400,000 compounds, 1.4% hits; KB-3-1 viability, CellTiter-Glo ATP luminescence, 72 h; also: % is scaled to controls: 0 for no effect and ±100 for the full control effect; nearly all actives have a fitted effect of over 60% in size
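Parental KB-3-1 viability, qHTS format: 72 h compound exposure, 37 °C; CellTiter-Glo; media-only wells and DMSO plates as controls; concentration-effect fits on corrected data.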
S2 tox – cell viability loss in ATXN counter-screen. S2 cells (HEK-293 line with an ATXN2-luciferase reporter) viability, CellTiter-Fluor protease fluorescence, 24 h. Potency, µM (titrated, usually from 56.7 µM), usual class: cytotoxic. 400,000 compounds, 0.49% hits; also: nearly all actives have a fitted effect of over 40% in size
ATXN2 expr inh – reduces ATXN2 reporter expression in HEK-293 cells | HEK-293 ATXN2-luciferase reporter, luminescence, 24 h | Potency, µM (series often up to 57 µM), for the others: top-dose activity change, negative = inhibition, most hits filed as inhibitors | 360,000 compounds, 0.72% hits | AID 1745845; also: % is scaled to controls: 0 for no effect and ±100 for the full control effect; nearly all actives have a fitted effect of over 55% in size
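qHTS (up to 57 uM final) was run with 24 h compound exposure of reporter cells at 37 °C. Each well was multiplexed: SteadyGlo luminescence measured ATXN2-luciferase expression after a fluorogenic Gly-Phe-AFC viability readout (25 uM final).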
HT1080 IDH1KD tx – toxicity to HT-1080 IDH1 knockdown cells (counter line) | AID 686971 | Potency, µM (series often up to 46.1 µM), inactives show top-dose activity, negative = toxicity, actives largely listed as cytotoxic | HT-1080 IDH1 knockdown viability, ATP luminescence, 48 h | 360,000 compounds, 2% hits;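 also: 0% = DMSO wells and -100% = cell-free medium wells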
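IDH1KD HT-1080 cells, 750/well, RPMI + 5% FBS; compound pinned after 2 h settling; 48 h, 37 °C; CellTiter-Glo luminescence; % activity normalised to DMSO and no-cell wells; curves fitted, classed by r2 and efficacy.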
Numbers without * were called inactive; i = inactive; ? = inconclusive; . = no result given; [ ] = dose if it differs, or a comment. Only some compounds are listed: those with a hit (about 6.2% of all), similar ones and a draw of the others. Calls follow the shape of the dose curve; as a rule, active = well fitted curve in the direction sought with a large enough effect; inconclusive = small, poorly fitted or top-dose-only effect, or another doubt; inactive = no such curve, though single readings can be large; an effect the other way counts as inactive or inconclusive. Potency is read from the fitted curve at half-maximal effect.

SMILES | HT1080NT lethal | KB-V1 MDR tox | KB-3-1 cytotox | S2 tox | ATXN2 expr inh | HT1080 IDH1KD tx
C=CCN=C1S/C(=C/c2cccc([N+](=O)[O-])c2)C(=O)N1CC=C | ? | i | ? | i | -1% | ?
N#Cc1cnn2c(N)c(-c3ccc(Cl)cc3)cnc12 | ? | 4.1µM* | ? | i | 0% | -10%
N#Cc1ccc(NCCc2ccccn2)c([N+](=O)[O-])c1 | 4% | 1.8µM* | 8.2µM* | ? | . | -1%
Cc1ccc(NS(=O)(=O)c2cc(NC(=O)c3cc4c(s3)CCCC4)ccc2C)c(C)c1 | -1% | 3.7µM* | i | ? | -7% | -5%
O=C(Nc1sc2c(c1C(=O)O)CCC2)c1cccc(Cl)c1 | ? | i | ? | i | -14% | -16%
Cn1nc(C(F)(F)F)c(/C=N/OC(=O)c2ccccc2)c1SCc1ccc(Cl)cc1 | 11% | 18µM* | i | i | -24% | 20%
Cc1ccn2c(=O)cc(COc3ccc(NC(=O)c4ccccc4F)cc3)nc2c1 | . | i | i | . | . | .
COc1ccc(OC)c(CN2CCOc3ccc(C(O)c4cccnc4)cc3C2)c1 (centres undefined) | . | . | . | i | . | .
CNc1cc[n+](C)c2ccccc12 | . | ? | i | . | . | .
COC(=O)c1cc2occc2n1Cc1ccc(F)cc1Cl | . | i | i | i | 0% | .
CCOC(=O)C1=C(C)Nc2ncnn2C1/C=C/c1ccccc1 (centres undefined) | ? | 10µM* | ? | i | -25% | ?
CN(Cc1ccccc1)C(=O)CCSc1nc(-c2ccc3c(c2)OCO3)cc(C(F)(F)F)n1 | -10% | 2.6µM* | i | i | -22% | ?
Cc1nn(C)c(C)c1CN(Cc1nc(-c2ccc(F)cc2F)oc1C)C1CC1 | -2% | ? | i | i | -12% | -16%
CC(=O)Oc1ccc(-c2ccc(C(=O)Nc3cccc(S(=O)(=O)N4CCOCC4)c3)cc2)cc1 | ? | ? | ? | i | -35% | 10µM*
COc1ccc2nc(C)cc(SCC(=O)Nc3c(C)cc(C)cc3C)c2c1 | 23% | 13µM* | i | i | -2% | -15%
CCOc1ccccc1CNCc1cccn1-c1nnc(N2CCN(c3ccccc3)CC2)s1 | . | ? | ? | ? | 18µM* | .
Cc1ccc(C(C)C)c(OCc2nn(CC(=O)c3ccc(Cl)cc3)c3[n+]2CCCCC3)c1 | ? | i | ? | ? | ? | 18µM*
N#Cc1ccc(-c2nc3ccc(Cl)cn3c2Cc2cccc(Cl)c2)cc1 | -19% | i | i | ? | -20% | -20%
CSc1nccc(-c2cc(Cl)c3c(c2)CC(CNC(=O)c2ccc(C)nc2)O3)n1 (centres undefined) | . | . | . | i | . | .
COc1ccc(-c2nnc(SCC(=O)c3ccc(C)o3)o2)cc1 | 2% | 23µM* | ? | i | -5% | -2%
COC(=O)C(C(=O)OC)C(CC(=O)c1ccc(C)cc1)c1cc(OC)c(OC)c(OC)c1 (centres undefined) | 1% | i | i | i | -18% | -7%
Cc1ccc(S(=O)(=O)N(CC(=O)NC2CCCC2)c2cccc(C)c2)cc1 | 10% | 4.1µM* | i | i | 1% | 7%
Cc1ccc([N+](=O)[O-])cc1CN1CCN(c2ncc(Cc3ccccc3)cn2)CC1 | -15% | ? | ? | . | . | ?
N#C/C(=C(/O)CCl)c1nc2ccccc2[nH]1 | ? | 23µM* | ? | ? | ? | ?
CCOC(=O)c1ccc(NC(=O)c2nc(S(=O)(=O)Cc3ccccc3)ncc2Cl)cc1 | 5.8µM* | ? | 21µM* | 20µM* | ? | 2.9µM*
SMILES | HT1080NT lethal | KB-V1 MDR tox | KB-3-1 cytotox | S2 tox | ATXN2 expr inh | HT1080 IDH1KD tx
S=c1[nH]c2ccccc2s1 | . | . | . | i | 22%[116 µM] | .
Cc1cc(C)nc(N/N=C/C2=C(N3CCOCC3)C(=C/c3ccccc3)/CC2)n1 | -2% | 2.3µM* | ? | i | -28% | -5%
CCN(CC)c1ccc(C=Nc2ccccc2C)c(O)c1 | 0% | ? | i | i | 6% | 0%
CCCCCCCCCCCC[n+]1ccc(/C=C/c2c[nH]c3ccccc23)c2ccccc21 | . | i | ? | . | . | .
CN(C)c1ccc(/C=N/N(CCC(=O)NC(C)(C)C)C2=NS(=O)(=O)c3ccccc32)cc1 | 15% | i | i | i | 1% | 17%
Cc1ccc(-c2nn(CC(=O)NC3CCCCC3)c3c2cnc2ccccc23)cc1 | . | i | i | i | 9% | .
c1ccc(Nc2nc(-c3ccncc3)nc3ccccc23)cc1 | -5% | i | i | i | -25% | 13%
Nc1nnnn1/N=C/C=C/c1ccccc1 | 17% | i | i | i | 36% | 16%
O=S1(=O)N=C(Oc2ccccc2F)c2ccccc21 | . | i | i | . | . | .
COc1ccc(OCc2nc3c4c(ncn3n2)-c2ccccc2CC42CCCC2)cc1 | 5% | 12µM* | i | i | 1% | 13%
C=CCn1c(C)c(/C=C/c2cc[n+](C)cc2)c2ccccc21 | -7% | i | 2.3µM* | i | ? | ?
Cn1c(=O)n(C)c2cc(N3CCOCC3)c(NC(=O)c3ccc(Cl)cc3)cc21 | . | i | i | i | 4% | .
CCC(C)N(CC(=O)Nc1cccc(C)c1C)C(=O)CCl (centres undefined) | 1.6µM* | ? | ? | . | 3µM* | 1µM*
COc1ccccc1Oc1ccc(N/C=C/C(=O)c2ccco2)cc1 | -22% | i | i | . | 14%[11.3 µM] | -22%
CCCCOC(=O)c1cc(=O)[nH]c2ccc(C)cc12 | 1% | 18µM* | 15µM* | i | 1% | -3%
COc1cc(/C=C2\NC(=S)N(C)C2=O)ccc1O | 6% | i | i | ? | 0% | 12%
Cc1ccc(C)c(NC(=O)Cn2cc(S(=O)(=O)Cc3cccc(Cl)c3)c3ccccc32)c1 | . | i | i | . | . | .
Cc1ccc(N2C(=O)c3cccc4c([N+](=O)[O-])ccc(c34)C2=O)c2cccnc12 | ? | ? | 0.065µM* | i | . | ?
CCCCCn1c(SCC(=O)OCC)nc2cc(C(=O)N3CCC(C(N)=O)CC3)ccc2c1=O | 8% | i | i | i | 2% | 11%
COc1ccc(OC)c(CN2CCN(C(=O)c3cccs3)CC2)c1 | 18% | 21µM* | i | i | 5% | 14%
CCOc1ccc(NC(=O)C2CCN(c3nnnn3-c3ccccc3)CC2)cc1 | 0% | 8.2µM* | i | i | -7% | -1%
Clc1cccc(Cc2c(-c3ccco3)nc3ccc(Br)cn23)c1 | ? | i | i | . | ? | 16µM*
